± gives the standard deviation of the averaged measurements.
Experiments:
Test in all cases: promoter activity interaction Z-score (Lux/OD deviation from empty-vector control); higher = stronger promoter induction by the compound
[1] = tested on: E. coli BW25113 acrABp lux reporter
Method in brief: (§1)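 E. coli BW25113, as wild type or one of three single-gene deletion strains, carried low-copy luxCDABE promoter reporters and grew in 40 µl LB Lennox in 384-well plates at 37°C, with OD600 and luminescence read every 30 min for 12 h. Each compound was run at four 1:2 dilutions in biological duplicates, integration spanned 0–8 h for wild type and 1–9 h for deletion strains, and wells under 10% of the median growth value were dropped. The score is the Z-transformed residual of growth-normalised luminescence fitted against a control.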

[2] = tested on: E. coli BW25113 micFp lux reporter
Method in brief: as §1

[3] = tested on: E. coli BW25113 ompFp lux reporter
Method in brief: as §1

[4] = 18.3 µg/ml, genetic background: wild type
[5] = 18.3 µg/ml, genetic background: ΔmarA
[6] = 18.3 µg/ml, genetic background: Δrob
[7] = 18.3 µg/ml, genetic background: ΔsoxS
[8] = 36.5 µg/ml, genetic background: wild type
[9] = 36.5 µg/ml, genetic background: ΔmarA
[10] = 36.5 µg/ml, genetic background: Δrob
[11] = 36.5 µg/ml, genetic background: ΔsoxS
[12] = 73.1 µg/ml, genetic background: wild type
[13] = 73.1 µg/ml, genetic background: ΔmarA
[14] = 73.1 µg/ml, genetic background: Δrob
[15] = 73.1 µg/ml, genetic background: ΔsoxS
[16] = 146.1 µg/ml, genetic background: wild type
[17] = 146.1 µg/ml, genetic background: ΔmarA
[18] = 146.1 µg/ml, genetic background: Δrob

## O=C(O)CN(CCN(CC(=O)O)CC(=O)O)CC(=O)O
[1]; [4]
  promoter activity interaction Z-score: -0.0934 ± 0.22
[1]; [5]
  promoter activity interaction Z-score: -0.603 ± 0.65
[1]; [6]
  promoter activity interaction Z-score: -0.36 ± 0.3
[1]; [7]
  promoter activity interaction Z-score: -0.525 ± 0.13
[1]; [8]
  promoter activity interaction Z-score: -0.397 ± 0.38
[1]; [9]
  promoter activity interaction Z-score: -0.546 ± 0.64
[1]; [10]
  promoter activity interaction Z-score: -0.8 ± 0.08
[1]; [11]
  promoter activity interaction Z-score: -0.688 ± 0.13
[1]; [12]
  promoter activity interaction Z-score: -0.174 ± 0.17
[1]; [13]
  promoter activity interaction Z-score: -0.55 ± 0.59
[1]; [14]
  promoter activity interaction Z-score: -0.865 ± 0.14
[1]; [15]
  promoter activity interaction Z-score: -0.724 ± 0.18
[1]; [16]
  promoter activity interaction Z-score: -0.36 ± 0.21
[1]; [17]
  promoter activity interaction Z-score: -1.25 ± 0.29
[1]; [18]
  promoter activity interaction Z-score: 0.682 ± 0.76
[2]; [4]
  promoter activity interaction Z-score: 0.0311 ± 0.38
[2]; [5]
  promoter activity interaction Z-score: 0.0253 ± 0.09
[2]; [6]
  promoter activity interaction Z-score: -0.0661 ± 0.029
[2]; [7]
  promoter activity interaction Z-score: 0.33 ± 0.3
[2]; [8]
  promoter activity interaction Z-score: 0.187 ± 0.43
[2]; [9]
  promoter activity interaction Z-score: 0.106 ± 0.075
[2]; [10]
  promoter activity interaction Z-score: -0.0635 ± 0.073
[2]; [11]
  promoter activity interaction Z-score: 0.413 ± 0.38
[2]; [12]
  promoter activity interaction Z-score: 0.253 ± 0.014
[2]; [13]
  promoter activity interaction Z-score: 0.129 ± 0.061
[2]; [14]
  promoter activity interaction Z-score: 0.0924 ± 0.051
[2]; [15]
  promoter activity interaction Z-score: 0.66 ± 0.28
[2]; [16]
  promoter activity interaction Z-score: 1.76 ± 0.36
[2]; [17]
  promoter activity interaction Z-score: 2.53 ± 1.4
[2]; [18]
  promoter activity interaction Z-score: 2.95 ± 1.1
[3]; [4]
  promoter activity interaction Z-score: -0.399 ± 0.35
[3]; [5]
  promoter activity interaction Z-score: -0.581 ± 0.52
[3]; [6]
  promoter activity interaction Z-score: -0.522 ± 0.013
[3]; [7]
  promoter activity interaction Z-score: 0.261 ± 0.35
[3]; [8]
  promoter activity interaction Z-score: -0.73 ± 0.2
[3]; [9]
  promoter activity interaction Z-score: -0.519 ± 0.045
[3]; [10]
  promoter activity interaction Z-score: -0.748 ± 0.082
[3]; [11]
  promoter activity interaction Z-score: 0.0564 ± 0.85
[3]; [12]
  promoter activity interaction Z-score: -1.22 ± 0.24
[3]; [13]
  promoter activity interaction Z-score: -0.836 ± 0.33
[3]; [14]
  promoter activity interaction Z-score: -0.994 ± 0.2
[3]; [15]
  promoter activity interaction Z-score: 0.0122 ± 0.85
[3]; [16]
  promoter activity interaction Z-score: -1.07 ± 0.81
[3]; [17]
  promoter activity interaction Z-score: -1.23 ± 0.21
